From PubChem BioAssay (NCATS)
Several values for one entry are separate records, joined by “and”; a condition that tells them apart may be missing. Identical values can stand only once. Inconclusive results are not listed. Activity calls are given as the source filed them. The call rests on the fitted dose curve; in most records, active means well fitted curve in the direction sought with a large enough effect; inconclusive means small, poorly fitted or top-dose-only effect, or another doubt; inactive means no such curve, though single readings can be large; an effect the other way counts as inactive or inconclusive.

Key:
[1] = Viability qHTS for spleen associated tyrosine kinase inhibitor (SYKi) drug resistant MV4-11 cells (AID 1963824); further: nearly all actives have a fitted effect of over 35% in size
Method in brief: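 SYK-inhibitor-resistant MV4-11 AML cells were seeded at 500 per well onto compound and cultured 72 hours (37 °C, 5% CO2). CellTiter-Glo was then added, and after 10 min at room temperature, luminescence gave viability.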

[2] = Quantitative highthroughput screen to assess conditional lethalithy of NOMO1 cells grown in Human Plasma-Like Medium with dialyzed fetal bovine serum (HPLM+ds) (AID 1963878); further: nearly all actives have a fitted effect of over 35% in size;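 on Viability: 100% = DMSO wells and 0% = empty wells on each plate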
Method in brief: (§1)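 Each medium arm—HPLM with 10% dialyzed FBS, or RPMI1640 with 5 mM glucose and 10% untreated or dialyzed FBS—was screened against an 11-point, 3-fold compound titration for 48 h at 37 °C, with CellTiter-Glo luminescence as endpoint.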

[3] = Quantitative highthroughput screen to assess conditional lethalithy of P12 Ichikawa cells grown in RPMI1640 with dialyzed fetal bovine serum (RPMI+ds) (AID 1963880); conditions: Potency: P12-Ichikawa viability; further: nearly all actives have a fitted effect of over 35% in size;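 on Viability: 100% = DMSO wells and 0% = empty wells on each plate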
Method in brief: as §1

[4] = Quantitative highthroughput screen to assess conditional lethalithy of P12 Ichikawa cells grown in RPMI1640 with untreated serum (RPMI+s) (AID 1963881); conditions: Potency: viability; further: nearly all actives have a fitted effect of over 35% in size;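 on Viability: series mostly up to about 46 µM; 100% = DMSO wells and 0% = empty wells without cells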
Method in brief: as §1

[5] = Quantitative highthroughput screen to assess conditional lethalithy of SEM cells grown in Human Plasma-Like Medium with dialyzed fetal bovine serum (HPLM+ds) (AID 1963882); further: nearly all actives have a fitted effect of over 35% in size; on Viability: series mostly up to about 46 µM
Method in brief: as §1

[6] = Cellular viability qHTS for adrenocortical cancer (ACC) cell line NCI-H295R (AID 1963990); further: nearly all actives have a fitted effect of over 60% in size
Method in brief: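 Luminescent ATP read-out (CellTiter-Glo, 20 min RT) after 48 h drug exposure of NCI-H295R cells; a titration up to 46 uM final. Data normalized to doxorubicin (100% inhibition) and DMSO (0%); 4-parameter fit gives IC50, max response.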

[7] = Quantitative highthroughput screen to assess conditional lethalithy of P12 Ichikawa cells grown in Human Plasma-Like Medium with dialyzed fetal bovine serum (HPLM+ds) (AID 1963879); conditions: Potency: viability; further: nearly all actives have a fitted effect of over 35% in size; on Viability: series mostly up to about 46 µM
Method in brief: as §1

[8] = Quantitative highthroughput screen to assess conditional lethalithy of SEM cells grown in RPMI1640 with unreated serum (RPMI+s) (AID 1963883); further: nearly all actives have a fitted effect of over 35% in size;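 on Viability: 100% = DMSO wells and 0% = empty wells without cells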
Method in brief: as §1

[9] = Quantitative highthroughput screen to assess conditional lethalithy of SEM cells grown in RPMI1640 with dialyzed fetal bovine serum (RPMI+ds) (AID 1963884); further: nearly all actives have a fitted effect of over 35% in size;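 on Viability: series mostly up to about 46 µM; 100% = DMSO control wells and 0% = empty wells without cells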
Method in brief: as §1

[10] = Cellular viability qHTS for adrenocortical cancer (ACC) cell line SW-13 (AID 1963989); conditions: SW-13 ACC cells viability, CellTiter-Glo, 48 h; activity (max response): hits give low values; further: nearly all actives have a fitted effect of over 65% in size;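 on activity (max response): cells grown in serum-free medium with ITS supplement; on the % scale 0 is the no-effect control and ±100 the full control effect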
Method in brief: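 SW-13 cells in ITS-supplemented serum-free DMEM were plated overnight, then exposed for 48 h at 37C to compound titrations (up to 46 uM final). Viability was read by CellTiter-Glo luminescence; four-parameter logistic fits gave IC50 and efficacy.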

[11] = Quantitative highthroughput screen to assess conditional lethalithy of NOMO1 cells grown in RPMI1640 with dialyzed fetal bovine serum (RPMI+ds) (AID 1963877); further: nearly all actives have a fitted effect of over 30% in size;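 on Viability: series mostly up to about 46 µM; 100% = DMSO control wells and 0% = empty wells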
Method in brief: as §1
Potency means the concentration at half of the fitted maximal effect.

CCCCC(C)(C)[C@H](O)C=C[C@H]1[C@H](O)CC(=O)[C@H]1CC=CCCCC(=O)O
inactive: Potency [6]
active: Potency [1] 0.148 µM | Potency [2] 20.9 µM | Potency [3] 23.5 µM | Potency [4] 26.4 µM | Potency [5] 20.9 µM

O=c1cc(-c2ccccc2)oc2cc(O)cc(O)c12
active: Potency [1] 16.6 µM | Potency [2] 23.5 µM | Potency [7] 26.4 µM | Potency [3] 23.5 µM | Potency [4] 20.9 µM | Potency [5] 16.6 µM | Potency [8] 11.8 µM | Potency [9] 16.6 µM

CCOC(=O)[C@H](CCc1ccccc1)N[C@H]1CCc2ccccc2N(CC(=O)O)C1=O
active: Potency [1] 16.6 µM | Potency [2] 16.6 µM
inactive: activity (max response) [10] -3.37% | Potency [6]

CCOC(=O)[C@@]1(CCCCCCOc2ccc(Cl)cc2)CO1
inactive: Potency [2]
active: Potency [1] 20.9 µM | Potency [8] 11.7 µM

Cn1cc(-c2[nH]c3cc(NC(=O)[C@H](N)C4CCCCC4)cc4c3c2C=NNC4=O)cn1
inactive: Potency [6]
active: Potency [1] 164 nM and 83.3 nM | Potency [11] 5.26 µM | Potency [3] 6.62 µM | Potency [4] 7.43 µM | Potency [5] 2.96 µM | Potency [9] 1.18 µM

CCN(CC)CCCCNc1nc2cc(Cl)c(Cl)cc2nc1-c1ccc(-c2cccs2)s1
active: Potency [1] 4.68 µM | Potency [2] 20.9 µM | Potency [6] 7.08 µM

CN1CCc2c(n(Cc3ccc(C(=O)NO)cc3)c3ccccc23)C1
active: Potency [1] 18.6 µM | Potency [5] 26.4 µM | Potency [8] 23.5 µM | Potency [6] 25.1 µM
inactive: Potency [11]

CC(C)C(=O)Nc1ccc([N+](=O)[O-])c(C(F)(F)F)c1
inactive: Potency [5] | Potency [8] | Potency [9] | activity (max response) [10] 15.5% | Potency [6]
active: Potency [1] 10.6 µM and 18.6 µM | Potency [7] 1.87 µM | Potency [3] 3.32 µM | Potency [4] 2.09 µM

O=C1Cc2cc(CCN3CCN(c4nsc5ccccc45)CC3)c(Cl)cc2N1
inactive: Potency [11] | Potency [3] | Potency [4] | Potency [9]
active: Potency [1] 3.35 µM and 4.11 µM

Oc1ccc(-c2ccc(-c3cc(Nc4cccc(CNC5CC5)c4)n[nH]3)cc2)c(O)c1
active: Potency [1] 0.461 µM | Potency [7] 2.35 µM | Potency [4] 2.35 µM | Potency [5] 1.66 µM | Potency [8] 4.69 µM | Potency [9] 7.43 µM | Potency [10] 25.1 µM | Potency [6] 10 µM

Nc1nc(NCCNc2ncc(-n3ccnc3)c(-c3ccc(Cl)cc3Cl)n2)ccc1[N+](=O)[O-]
active: Potency [1] 3.72 µM
inactive: Potency [7] | Potency [3] | Potency [4] | Potency [5] | Potency [8] | activity (max response) [10] -10% | Potency [6]

CCN(CC)CCCCNc1ncc2c(n1)N(C)C(=O)N(c1c(Cl)c(OC)cc(OC)c1Cl)C2
active: Potency [1] 14.8 µM | Potency [2] 26.4 µM | Potency [5] 14.8 µM | Potency [8] 13.2 µM | Potency [9] 14.8 µM | Potency [10] 25.1 µM

Cc1cccc(Nc2nc(N[C@@H]3CCCC[C@H]3N)ncc2C(N)=O)c1
active: Potency [1] 2.63 µM | Potency [7] 1.32 µM | Potency [3] 1.87 µM | Potency [4] 3.32 µM | Potency [8] 4.18 µM | Potency [9] 2.35 µM | Potency [10] 25.1 µM | Potency [6] 28.2 µM

CO[C@@H]1[C@H](N(C)C(=O)c2ccccc2)C[C@H]2O[C@]1(C)n1c3ccccc3c3c4c(c5c6ccccc6n2c5c31)C(=O)NC4
active: Potency [1] 51.7 nM and 59 nM | Potency [7] 2.64 µM | Potency [5] 0.662 µM | Potency [8] 0.743 µM | Potency [9] 0.743 µM

CC1(COc2ccc3c(c2)ncn3-c2ccc3cccc(N4CCC(N)CC4)c3n2)COC1
active: Potency [1] 11.6 nM and 10.5 nM | Potency [7] 10.5 µM | Potency [8] 0.0209 µM | Potency [10] 25.1 µM | Potency [6] 14.1 µM

COc1ccc2c(c1)CC[C@@H](CN(C)CC(=O)O)[C@H]2c1ccccc1
active: Potency [7] 2.64 µM | Potency [4] 2.64 µM | Potency [5] 2.35 µM | Potency [8] 2.64 µM
inactive: Potency [1] | activity (max response) [10] 12.6% | Potency [6]

Nc1nc2c(c(=O)[nH]1)N(C=O)[C@H](CNc1ccc(C(=O)N[C@@H](CCC(=O)O)C(=O)O)cc1)CN2
inactive: Potency [1] | Potency [5] | Potency [8] | Potency [9] | activity (max response) [10] 4.65% | Potency [6]
active: Potency [7] 2.96 µM | Potency [3] 3.32 µM | Potency [4] 2.64 µM

CN1N=C(N)c2cn([C@@H]3O[C@H](COP(=O)(O)O)[C@@H](O)[C@@H]3O)c3ncnc1c23
active: Potency [1] 0.0742 µM | Potency [2] 5.26 µM | Potency [5] 0.0296 µM | Potency [8] 0.0296 µM | Potency [9] 0.0074 µM

CN(CC(=O)N(Cc1ccc(C2CCCCC2)cc1)c1ccc(C(=O)O)c(O)c1)S(=O)(=O)c1c(F)c(F)c(F)c(F)c1F
active: Potency [1] 2.63 µM | Potency [7] 20.9 µM | Potency [8] 16.6 µM
inactive: activity (max response) [10] -5.17%

C[N+](C)([O-])CCNc1ccc(NCC[N+](C)(C)[O-])c2c1C(=O)c1c(O)ccc(O)c1C2=O
active: Potency [1] 0.934 µM | Potency [7] 1.66 µM | Potency [4] 0.743 µM | Potency [8] 0.296 µM | Potency [9] 0.743 µM
inactive: Potency [6]

CC[C@@]1(O)C[C@H](O[C@H]2C[C@H](N(C)C)[C@H](O[C@H]3C[C@H](O)[C@H](O[C@H]4CCC(=O)[C@H](C)O4)[C@H](C)O3)[C@H](C)O2)c2c(cc3c(c2O)C(=O)c2c(O)cccc2C3=O)[C@@H]1C(=O)OC
inactive: Potency [7]
active: Potency [1] 1.32 µM | Potency [2] 1.18 µM | Potency [3] 16.6 µM | Potency [9] 0.0662 µM | Potency [10] 10 µM | Potency [6] 22.4 µM
